A selection: hits, their analogues and other compounds. The true share with any hit is near 6.2%.
AI-2 QS modul = modulators of Vibrio harveyi AI-2 quorum sensing system | Vibrio harveyi JMH597 AI-2 luminescence/OD600 ratio, 9 h; active compounds read low; strain lacks LuxN and CqsS sensors; 0 = neutral-control median | activity change, % at 7.5 µM | hit rate 0.4% among 300,000; in the data active = activity change below about -75%, passing the limit was not always enough; inconclusive = no clear call, values can overlap the other calls;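 also: luminescence divided by OD600 gain over 9 h not by final OD600 alone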
AHR act = activates the human aryl hydrocarbon receptor; P35869; AID 2796; activation, % at 5 µM; hit rate 2.5% among 320,000; AHR-responsive luciferase reporter cells, luminescence; in the data active = activation above about 47%;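 also: 0% = vehicle wells and 100% = reference agonist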
GRIN3A LBD mod = modulators (binders) of human NR3A ligand-binding domain | NR3A LBD differential scanning fluorimetry, Tm shift; 0% = protein alone, 100% = glycine-bound protein | Tm shift relative to glycine control, % at 25 µM | hit rate 2.5% among 340,000 | AID 1259313;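 active = melting temperature shift of at least 10% of the positive control shift, at one fixed dose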
SUMO Mot1 rescue = blocks SUMOylation pathway, rescuing yeast Mot1-301 growth. S. cerevisiae Mot1-301 growth rescue, ATP luminescence, 38.5C; percent above DMSO median, 100 means doubled. growth rescue, % at 18.8 µM. hit rate 1% among 320,000. AID 2716;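 active = every valid replicate shows activation above 250% relative to neutral control wells; inactive = the rest, any valid replicate at or below 250%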;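 also: OY570 slx delta 5 strain wells were the positive control but not used for scaling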
Cardio protect = myocardial damage modulation in H9c2 cells; H9c2 cardiomyocytes, H2O2 injury protection, ATPLite, 2 h; protection from H2O2 cell death, % at 20 µM; hit rate 0.63% among 360,000;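 active = compounds giving at least 50% protection of heart cells from peroxide-induced death in the single-dose screen, raw or plate-pattern-corrected value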;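 also: 0% = DMSO wells with peroxide and 100% = DMSO wells without peroxide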
NTR1 agonist = agonists of human neurotensin receptor NTR1 | P30989 | NTR1-U2OS beta-arrestin-GFP spot imaging, agonist mode | activation, % at 20 µM | hit rate 0.17% among 330,000;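 active = activation at or above 40% of the spot to cytoplasm intensity ratio, with at least 20 cells analyzed; inconclusive = wells under 20 cells, flagged as cytotoxic or low count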;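 also: 0% = DMSO without peptide and 100% = 100 nM NTR1 peptide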
Target sequence (P30989 whole entry, looked up): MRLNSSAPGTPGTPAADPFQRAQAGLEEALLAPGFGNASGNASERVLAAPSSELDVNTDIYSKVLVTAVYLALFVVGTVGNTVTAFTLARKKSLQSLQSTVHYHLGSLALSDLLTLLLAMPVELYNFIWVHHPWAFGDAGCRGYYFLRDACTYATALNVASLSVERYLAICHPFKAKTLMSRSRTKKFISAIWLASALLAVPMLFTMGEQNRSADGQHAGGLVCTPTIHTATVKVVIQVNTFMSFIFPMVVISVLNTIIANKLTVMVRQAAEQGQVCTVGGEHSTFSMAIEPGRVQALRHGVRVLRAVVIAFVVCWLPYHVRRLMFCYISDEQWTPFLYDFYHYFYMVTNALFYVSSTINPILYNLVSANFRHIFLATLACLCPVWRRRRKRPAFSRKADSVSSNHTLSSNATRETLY
Starred values were filed as active, the others as inactive; ? = inconclusive; / = not tested or not shown; + = active, no number.

SMILES | AI-2 QS modul | AHR act | GRIN3A LBD mod | SUMO Mot1 rescue | Cardio protect | NTR1 agonist
Nc1nc(Cl)nc2c1ncn2[C@H]1C[C@H](O)[C@@H](CO)O1 | -158* | -1 | -1 | 188 | -3 | 0
O=C(Cc1ccc(NS(=O)(=O)c2ccc(F)cc2)cc1)NCc1cccnc1 | 13 | 2 | -2 | -1 | -4 | 0
C=CCNc1nc(N)c(C(=O)Nc2cc(C)on2)s1 | -20 | 40 | / | -9 | -5 | 1
CCC(=NCCc1c(C)[nH]c2ccc(OC(F)(F)F)cc12)C1=C(O)CC(c2ccccc2)CC1=O (stereo unspecified) | 1 | 15 | 3 | -1 | -11 | 6
COc1ccc(Cl)c2c1[nH]c1nc(SCc3ccccn3)nnc12 | 19 | 59* | -12 | -11 | 64* | 3
CC(OC(=O)Cc1n[nH]c(=O)c2ccccc12)C(=O)Nc1ccc(Cl)cn1 (stereo unspecified) | 10 | 0 | 0 | 5 | 58* | 2
Cc1ccc(-n2[nH]c(C)c(C=Nc3ccc(S(=O)(=O)Nc4nccs4)cc3)c2=O)cc1C | 9 | 7 | 15* | -26 | -21 | 2
O=S1(=O)Nc2c(ccc3cccnc23)-c2ccccc21 | ? | -4 | / | + | 44 | 3
Fc1ccc(C2=Nn3c(nnc3-c3n[nH]c4c3CCC4)SC2)cc1 | 35 | 54* | 3 | 1 | 8 | 5
CC(C)(C)CC(C)(C)NC(=O)Nc1cccc([N+](=O)[O-])c1 | 17 | 2 | -2 | -9 | -13 | 13
O=C(COC(=O)Cc1n[nH]c(=O)c2ccccc12)Nc1ccc(Cl)cc1F | 26 | 0 | -1 | 10 | 56* | -1
COc1ccccc1OCC(=O)Sc1ccc(C)cc1 | 31 | -1 | 7 | 6 | 25 | 3
Cc1ccc(NC(=S)Nc2ccc(OC(F)F)c(Cl)c2)cc1Cl | 29 | -1 | 38* | -3 | -15 | /
CCOC(=O)N1CCC(NCCNC(=O)c2ccc(F)c(F)c2)CC1 | / | 0 | 0 | -23 | 0 | 2
Cn1c(=O)c([N+](=O)[O-])c(NCc2ccccc2Cl)c2ccccc21 | -11 | 45 | 6 | 6 | 4 | 3
CCCCn1cc(S(=O)(=O)c2ccccc2)c(=O)c2cc(C)ccc21 | 39 | -1 | 0 | 45 | 9 | -1
CCn1c(C)c(C(C)=O)c(N2CCN(c3cccc(Cl)c3)CC2)nc1=S | 5 | -1 | -1 | 585* | 3 | 0
CCOC(=O)C1=CN(Cc2ccco2)S(=O)(=O)NC1c1ccc(C(F)(F)F)cc1 (stereo unspecified) | / | / | -3 | / | -10 | 0
CC(O)[C@@]1(O)CC[C@H]2[C@@H]3CC[C@H]4C[C@@H](O)CC[C@]4(C)C3=CC[C@@]21C (stereo partly specified) | 8 | 2 | 8 | 0 | 3 | 1
Oc1ccc(C=Nc2ccc(N3CCOCC3)cc2)c(O)c1 | 4 | 14 | -23 | -5 | 13 | -3
Cc1ccc(/C=N/NC(=O)Nc2ccccc2)o1 | 5 | 27 | -1 | -5 | -7 | 1
Cc1cccc(-n2c(=O)c3ccccc3n3c(=S)[nH]nc23)c1C | 15 | -2 | 3 | 10 | 0 | 0
CCOC(=O)c1c(C)nc(-c2ccccc2)nc1N | 5 | 31 | 0 | 16 | -5 | -3
Cc1ccc2nc(/C(C#N)=C\c3ccc(N4CCCCC4)c([N+](=O)[O-])c3)[nH]c2c1 | 19 | 28 | -1 | 11 | -13 | 4
COc1ccc(Cl)cc1Nc1cc(C)nc2nc(C)nn12 | 15 | 71* | 2 | 77 | -4 | -4
SMILES | AI-2 QS modul | AHR act | GRIN3A LBD mod | SUMO Mot1 rescue | Cardio protect | NTR1 agonist
Cn1c2ccccc2c2cc(/C=N/NC(=O)c3cc(O)cc(O)c3)ccc21 | 23 | 2 | 28* | 1 | 18 | 1
COc1ccc(C2=CSC(/N=C/c3ccc(F)cc3)=NN2)cc1 | 15 | 70* | 21* | -3 | -3 | 0
COc1cc2c(cc1NC(=O)COC(=O)[C@@H](NS(=O)(=O)c1cccc(Cl)c1)C(C)C)oc1ccccc12 | 19 | 57* | 5 | 7 | -3 | 1
O=C(CN1c2ccccc2Sc2ccccc21)NNC(=O)Nc1ccc(Cl)c(Cl)c1 | 9 | 5 | 16* | -3 | -6 | 8
COc1cc2c(cc1NC(=O)C(C)OC(=O)C1CC(=O)N(Cc3ccco3)C1)oc1ccccc12 (stereo unspecified) | 2 | 54* | -17 | 6 | 4 | 7
CC(/C=N/NC(=O)c1cc(-c2ccc(C)o2)[nH]n1)=C\c1ccccc1 | 40 | 22 | 22* | 11 | 8 | 1
CNc1cnn(-c2ccccc2)c(=O)c1Cl | 20 | 0 | 4 | -6 | -3 | 4
C[C@]12c3[nH]c4ccc(Cl)cc4c3CCN1C(=O)[C@@H](CC(=O)NCc1ccco1)C[C@@H]2C(=O)N1CCCCC1 | / | / | -4 | / | 1 | 5
COc1ccc(/[N+]([O-])=C/c2ccoc2)cc1 | / | 1 | 1 | -10 | -7 | -3
CC1CC(C)CN(S(=O)(=O)c2ccc3c(c2)oc(=O)n3CC(=O)N(C)Cc2ccccc2)C1 (stereo unspecified) | 88 | 0 | 0 | 333* | -14 | -2
COCCn1cnc2c(c1=O)c1nc3ccccc3nc1n2/N=C/c1ccc(OC)c(OC)c1 | 20 | -3 | 0 | -5 | 51* | 9
COc1ccc(OC)c(C(=O)Nc2c(O)ccc3ccccc23)c1 | -6 | 45 | 3 | -3 | -13 | 2
Cc1sc2ncnc(N(C)Cc3cccs3)c2c1C | 19 | -7 | 11* | 11 | -23 | 1
COc1ccc(-c2cc(C(F)F)n3ncc(C(=O)Nc4ccc(C(=O)N5CCOCC5)cc4)c3n2)cc1 | 8 | 1 | -2 | -20 | 71* | 1
COc1ccc(CN2CCNC(=O)C2CC(=O)NCc2csc(C(C)C)n2)c(OC)c1 (stereo unspecified) | 4 | 47* | -1 | -31 | / | -1
CCN(CC)C(=O)[C@H]1CC(CC(=O)NCC23CC4CC(CC(C4)C2)C3)C(=O)N2CCc3c([nH]c4ccc(OC)cc34)[C@]12C (stereo partly specified) | / | / | 1 | / | -15 | 8
COc1ccc(Cl)cc1NC(=O)CSc1nnc(C2CC2)n1N | / | / | 0 | / | 5 | -1
N#Cc1nc2ccccc2n1OCc1ccccc1 | / | / | / | / | -5 | /
C=CCn1c(N)c(C(=O)OC(C)(C)C)c2nc3ccccc3nc21 | -5 | / | 9 | / | 2 | 0
O=C(O)C(=O)/C(=C\c1cccc2ccccc12)c1ccc2ccccc2n1 | 15 | 29 | -14 | -17 | -2 | 0
O=C(COc1ccc(F)cc1)Nc1nc2c(s1)CCCC2 | 3 | -2 | 14* | 104 | -4 | 0
Cc1ccc(S(=O)(=O)c2nnn(-c3cccc(F)c3)c2N)cc1 | -97* | -1 | 3 | -12 | 3 | 3
CCOc1ccc(C(C(=O)NCC2CCCO2)N(C(=O)c2snc(C(N)=O)c2N)c2ccccc2F)cc1 (stereo unspecified) | 14 | 1 | -2 | -10 | 61* | 7
O=C(N=Nc1c(O)n(Cc2ccccc2)c2ccccc12)c1ccc(O)cc1 | 49 | -4 | 4 | -18 | -4 | 23
CC(C)C(=O)Nc1ccc(NC(=S)NC(=O)c2cc3ccccc3o2)cc1 | 16 | 3 | 17* | 491 | 2 | 0

Compound activity: PubChem, several laboratories
